From PubChem BioAssay
In the library only some 6.7% were active in any assay of this set; here they are far more common.
Pf Dd2 growth – inhibitors of Plasmodium falciparum Dd2 growth; AID 1159554; activity change, % at 10 µM; hit rate 2.3% among 94,000; P. falciparum Dd2 growth, SYBR Green, 72 h; hits give low values; in the data active means activity change below about -80%; inconclusive means no clear call, values can overlap the other calls
C diff growth – inhibitors of Clostridium difficile growth; growth activity, negative = inhibition, % at 16 µg/mL (by protocol); Clostridium difficile clinical isolate growth, OD600, 24 h; hits give low values; hit rate 0.25% among 86,000;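 active means mean growth activity at or below -80% and every replicate also at or below -80%; inconclusive means mean at or below -80% but some replicate above -80%; inactive means mean growth activity above -80%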;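 further: 0% = DMSO wells and -100% = levofloxacin 16 µg/mL wells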
T cruzi growth-1 – blocks T. cruzi growth in NIH3T3 culture; inhibition, % at 8.34 µM; hit rate 5.9% among 77,000; T. cruzi beta-gal in NIH3T3, GalScreen luminescence, 90 h;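 active means mean inhibition above about 93%, with at least 55% of replicates each passing it, limit read from the data, passing the limit was not always enough; inconclusive means only one of those two conditions holds; inactive means neither condition holds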
T cruzi growth-2 – Trypanosoma cruzi proliferation inhibition; shares compounds with T cruzi growth-1; T. cruzi beta-gal in NIH3T3, GalScreen luminescence, 90 h; inhibition, % at 8.35 µM; hit rate 72% among 5,600;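 active means mean replicate inhibition above about 95% and at least 55% of replicates individually reaching it, limit read from the data; inconclusive means only one of the two criteria is met; inactive means neither criterion is met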
T cruzi growth-3 – blocks T. cruzi growth in NIH3T3 host cells. shares compounds with T cruzi growth-1. inhibition, % at 2.09 µM. hit rate 21% among 5,600. T. cruzi beta-gal in NIH3T3, GalScreen luminescence, 90 h;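 active means mean inhibition above about 95%, with at least 55% of replicates also reaching it, limit read from the data; inconclusive means meets just one of the two conditions; inactive means meets neither condition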;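 further: plate controls were neutral control median for no effect and positive control median for full effect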
3T3 cytotox – NIH/3T3 (mouse) viability loss; shares compounds with T cruzi growth-1; cytotoxicity (signal decrease), % at 8.35 µM; NIH/3T3 viability, CellTiter-Glo ATP luminescence, 90 h; hit rate 14% among 5,600;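 active means mean signal decrease across replicates above about 35% based on untreated-well scatter, with enough replicates individually passing, limit read from the data; inconclusive means no rule stated though some were filed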;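 further: 0% = median of neutral control wells and 100% = median of positive control wells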
NIH3T3 tox 2 – cytotoxicity in mouse NIH/3T3 fibroblasts; shares compounds with T cruzi growth-1; NIH/3T3 viability, CellTiter-Glo ATP luminescence, 90 h; inhibition, % at 24.9 µM; hit rate 56% among 5,600;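 active means mean loss of cell viability signal at or above a set limit, and enough replicates individually reaching it; inconclusive means meets only the mean limit or only the replicate share; inactive means meets neither condition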;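 further: 0% = median of neutral control wells and 100% = median of positive control wells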
* hit, by the source's call; ? = inconclusive; · = no result shown.

SMILES	Pf Dd2 growth	C diff growth	T cruzi growth-1	T cruzi growth-2	T cruzi growth-3	3T3 cytotox	NIH3T3 tox 2
O=C(NC[C@@H]1N[C@@H](CO)[C@@H]1c1ccc(C2=CCCC2)cc1)c1ccccc1	-27	51	113*	108*	82	39*	107*
CNC[C@H]1Oc2ccc(NS(=O)(=O)c3ccc(F)cc3)cc2CC(=O)N([C@@H](C)CO)C[C@H]1C	14	-4	·	·	·	·	·
CC(C)C#Cc1ccc2c(c1)O[C@H](CN(C)CC1CCOCC1)[C@@H](C)CN([C@@H](C)CO)S2(=O)=O	-66	-2	102*	98*	93	18	105*
Cc1ccc(S(=O)(=O)N(C)C[C@@H]2Oc3cc(C#CC4CCCC4)ccc3S(=O)(=O)N([C@@H](C)CO)C[C@@H]2C)cc1	-61	21	125*	93	112*	8	40*
Cc1ccc(S(=O)(=O)Nc2ccc3c(c2)C(=O)N([C@H](C)CO)C[C@H](C)[C@H](CN(C)C(=O)C2CCCCC2)OCCCC[C@H](C)O3)cc1	-23	-3	84	·	·	·	·
CN(C)C(=O)c1ccc(-c2ccc([C@@H]3[C@H]4CN(C(=O)C5CC5)CCCCN4[C@H]3CO)cc2)cc1	-35	3	26	·	·	·	·
COc1ccc(CN2CC3(CN(C(=O)Cc4ccncc4)C3)c3c([nH]c4cc(OC)ccc34)[C@@H]2CO)cc1	-65	-1	·	·	·	·	·
CC(C)CC#Cc1ccc2c(c1)O[C@@H](CN(C)C(=O)c1cccc(F)c1)[C@@H](C)CN([C@@H](C)CO)S2(=O)=O	-65	9	102*	105*	105*	14	104*
CC(C)NC(=O)N1[C@@H]2CN(C(=O)c3ccccc3F)c3ccccc3[C@@H]2[C@@H]1CO	2	-2	-5	·	·	·	·
C[C@@H]1CN([C@@H](C)CO)C(=O)c2cc(C#CCC3CCCC3)cnc2O[C@H]1CN(C)Cc1ccccn1	-50	-34	110*	105*	47	2	104*
C[C@H](CO)N1C[C@H](C)[C@H](CN(C)S(=O)(=O)c2ccc(C#N)cc2)Oc2ncc(C#CCN(C)C)cc2C1=O	24	-4	-23	·	·	·	·
C[C@@H]1CCCCO[C@H](CN(C)Cc2ccc(C(F)(F)F)cc2)[C@@H](C)CN([C@@H](C)CO)C(=O)c2cc(NC(=O)Nc3cccc4ccccc34)ccc2O1	-76	16	122	·	·	·	·
O=C(Nc1ccc(Cl)cc1)N[C@@H]1CC[C@H](CCn2cc(-c3ccccc3F)nn2)O[C@@H]1CO	-64	-12	102*	98*	53	4	?
C[C@@H]1CN([C@H](C)CO)C(=O)c2cc(NC(=O)C3CCCCC3)ccc2O[C@@H](C)CCCCO[C@H]1CN(C)Cc1ccncc1	-12	-4	103*	65	32	0	3
C[C@H](CO)N1C[C@H](C)[C@H](CN(C)Cc2cccc(O)c2)OCc2cn(nn2)CCCC1=O	1	2	?	-13	4	-3	-6
C[C@H]1CCCCO[C@H](CN(C)Cc2ccc(Cl)c(Cl)c2)[C@@H](C)CN([C@@H](C)CO)C(=O)c2cc(NC(=O)Nc3cccc4ccccc34)ccc2O1	-25	-11	?	112*	111*	2	6
CC(=O)NC[C@@H]1[C@@H](c2ccc(C3=CCCCC3)cc2)[C@@H](CO)N1C(=O)NC(C)C	3	-10	57	·	·	·	·
C[C@H](CO)N1C[C@H](C)[C@@H](CN(C)C(=O)Nc2ccc3c(c2)OCO3)Oc2c(NC(=O)c3nc4ccccc4s3)cccc2C1=O	-45	·	-240	·	·	·	·
CC(C)NC(=O)Nc1ccc2c(c1)C(=O)N([C@H](C)CO)C[C@@H](C)[C@H](CN(C)C(=O)c1ccncc1)OCCCC[C@H](C)O2	33	0	41	·	·	·	·
COc1ccc(-c2ccc([C@@H]3[C@@H](C#N)N(C(=O)CN(C)C)[C@@H]3CO)cc2)cc1	-31	-6	108*	77	3	28	22
Cc1cc(C(=O)Nc2cccc3c2O[C@H](CN(C)S(=O)(=O)c2cccs2)[C@H](C)CN([C@H](C)CO)C3=O)n(C)n1	-7	·	-119	·	·	·	·
C[C@H]1CN([C@@H](C)CO)C(=O)c2cccc(NC(=O)Nc3ccccc3)c2O[C@H]1CN(C)C(=O)NC1CCCCC1	24	5	34	·	·	·	·
CC(C)C#Cc1ccc([C@H]2[C@@H](CO)N(C(=O)C3CCC3)[C@H]2C#N)cc1	26	4	37	·	·	·	·
C/C=C/c1ccc2c(c1)O[C@H](CN(C)Cc1ccncc1)[C@@H](C)CN([C@H](C)CO)S2(=O)=O	0	-5	108*	97*	?	45*	74*
O=C([C@H]1[C@H](CO)[C@H]2Cn3c(cccc3=O)[C@H]2N1Cc1ccccc1Cl)N1CCOCC1	24	-6	-45	·	·	·	·
SMILES	Pf Dd2 growth	C diff growth	T cruzi growth-1	T cruzi growth-2	T cruzi growth-3	3T3 cytotox	NIH3T3 tox 2
C[C@H]1CN([C@@H](C)CO)S(=O)(=O)c2ccc(C#Cc3ccncc3)cc2O[C@H]1CN(C)S(=O)(=O)c1ccc(F)cc1	-89*	10	118*	102*	67	?	11
CC(C)NC(=O)N(C)C[C@H]1Oc2ccc(NC(=O)c3ccncc3)cc2CC(=O)N([C@@H](C)CO)C[C@@H]1C	-7	8	·	·	·	·	·
C[C@@H]1CCCCO[C@@H](CN(C)CC2CC2)[C@@H](C)CN([C@H](C)CO)C(=O)c2cc(NS(=O)(=O)c3ccc(Cl)cc3)ccc2O1	-62	-2	28	·	·	·	·
C[C@H](CO)N1C[C@H](C)[C@H](CN(C)Cc2ccc(-c3ccccc3)cc2)Oc2ccc(NC(=O)CCN3CCOCC3)cc2CC1=O	-9	4	18	·	·	·	·
CCC(=O)N(C)C[C@@H]1Oc2cc(C#CCC3CCCC3)ccc2S(=O)(=O)N([C@@H](C)CO)C[C@@H]1C	-57	-18	97*	?	88	19	104*
C[C@@H]1CN([C@H](C)CO)C(=O)c2cccc(NS(C)(=O)=O)c2O[C@@H]1CN(C)CC1CCCCC1	5	1	40	·	·	·	·
COc1ccc(NC(=O)N(C)C[C@@H]2OCCCC[C@H](C)Oc3ccc(N(C)C)cc3C(=O)N([C@H](C)CO)C[C@H]2C)cc1	-57	-2	33	·	·	·	·
C[C@@H]1CN([C@@H](C)CO)S(=O)(=O)c2ccc(Br)cc2O[C@H]1CN(C)S(=O)(=O)c1ccc(F)cc1	-22	0	100*	106*	45	23	78*
